Experimental data: the supplement of paper PMC8371130
Counter-ions that a name gives are not always drawn.

Test system: HL-1
Assay: relative cell viability (CellTiter-Glo) vs DMSO control (% of DMSO control); higher = more viable cells
Summary of the method: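 One day after HL-1 mouse atrial cardiomyocytes were plated (1000 cells per well, 384-well plates) with compounds at 40, 200, 1000 or 5000 nM in 0.01% DMSO, they were transferred to a hypoxic workstation at 1% O2. After 48 h there, the cells were reoxygenated for 24 h in a normal incubator, and comparison cells stayed in normoxia throughout the same time. Cell viability was quantified with CellTiter-Glo luminescence and normalised to vehicle-treated control cells.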

[1] = oxygen condition: hypoxia 48 h (1% O2) + reoxygenation 24 h, 40 nM
[2] = oxygen condition: hypoxia 48 h (1% O2) + reoxygenation 24 h, 200 nM
[3] = oxygen condition: hypoxia 48 h (1% O2) + reoxygenation 24 h, 1000 nM
[4] = oxygen condition: hypoxia 48 h (1% O2) + reoxygenation 24 h, 5000 nM
[5] = oxygen condition: normoxia 72 h, 40 nM
[6] = oxygen condition: normoxia 72 h, 200 nM
[7] = oxygen condition: normoxia 72 h, 1000 nM
[8] = oxygen condition: normoxia 72 h, 5000 nM

| Compound | relative cell viability [1] | relative cell viability [2] | relative cell viability [3] | relative cell viability [4] | relative cell viability [5] | relative cell viability [6] | relative cell viability [7] | relative cell viability [8] |
| --- | --- | --- | --- | --- | --- | --- | --- | --- |
| Cc1ccc(Nc2nccc(N(C)c3ccc4c(C)n(C)nc4c3)n2)cc1S(N)(=O)=O [Pazopanib HCl] | 94.1 | 106 | 105 | 109 | 103 | 113 | 104 | 109 |
| CC(C)(C)CC(C)(C)c1ccc(OCCOCC[N+](C)(C)Cc2ccccc2)cc1 [Benzethonium chloride] | 102 | 94.7 | 75.7 | 17.6 | 97.9 | 93.1 | 66.7 | 18 |
| CS(=O)(=O)OCCCCOS(C)(=O)=O [Busulfan] | 108 | 102 | 103 | 107 | 104 | 103 | 97.4 | 120 |
| O=C(O)c1cn(C2CC2)c2cc(N3CCNCC3)c(F)cc2c1=O [Ciprofloxacin] | 107 | 100 | 99.7 | 121 | 97.4 | 99.2 | 107 | 121 |
| CN(C)CCCN1c2ccccc2CCc2ccccc21 [Imipramine HCl] | 98.5 | 98.9 | 96.2 | 110 | 100 | 101 | 101 | 111 |
| NS(=O)(=O)c1cc(C(=O)O)c(NCc2ccco2)cc1Cl [Furosemide] | 116 | 105 | 108 | 112 | 106 | 101 | 111 | 106 |
| CCCCOc1ccc(CC(=O)NO)cc1 [Bufexamac] | 109 | 100 | 111 | 117 | 105 | 107 | 107 | 110 |
| CC(=O)OCC(=O)[C@@]12OC(C)(C)O[C@@H]1C[C@H]1[C@@H]3C[C@H](F)C4=CC(=O)C=C[C@]4(C)[C@@]3(F)[C@@H](O)C[C@@]12C [Fluocinonide] | 93.4 | 91.8 | 89.8 | 99 | 92.3 | 88.7 | 89.5 | 91.2 |
| CCCC(=O)[O-].[Na+] [Sodium butyrate] | 103 | 101 | 99.4 | 107 | 98.7 | 99.2 | 105 | 107 |
| CN(C)C/C=C/C(=O)Nc1cc2c(Nc3ccc(F)c(Cl)c3)ncnc2cc1O[C@H]1CCOC1 [Afatinib] | 102 | 107 | 85.9 | 64.7 | 102 | 102 | 72.5 | 17.6 |
| C#C[C@]1(O)CC[C@H]2[C@@H]3CCc4cc(O)ccc4[C@H]3CC[C@@]21C [Ethinyl Estradiol] | 104 | 104 | 105 | 107 | 107 | 105 | 108 | 110 |
| COc1ccc([C@@H]2Sc3ccccc3N(CCN(C)C)C(=O)[C@@H]2OC(C)=O)cc1 [Diltiazem HCl] | 104 | 105 | 106 | 114 | 105 | 108 | 109 | 113 |
| CCCCNc1cc(C(=O)O)cc(S(N)(=O)=O)c1Oc1ccccc1 [Bumetanide] | 102 | 108 | 110 | 113 | 105 | 96.8 | 112 | 118 |
| CCOc1ccc2nc(S(N)(=O)=O)sc2c1 [Ethoxzolamide] | 100 | 101 | 96.7 | 105 | 102 | 98.8 | 102 | 108 |
| CCCN(CCC)CCc1cccc2c1CC(=O)N2 [Ropinirole HCl] | 109 | 117 | 106 | 114 | 107 | 104 | 107 | 110 |
| Cc1cc(C2CCCCC2)n(O)c(=O)c1 [Ciclopirox] | 95.4 | 92.3 | 80.4 | 5.32 | 87.8 | 69.4 | 20 | 2.16 |
| COCCCC/C(=N\OCCN)c1ccc(C(F)(F)F)cc1 [Fluvoxamine maleate] | 101 | 109 | 94.9 | 94.7 | 109 | 98.3 | 106 | 95.2 |
| N=C(N)NC(=N)N1CCOCC1 [Moroxydine] | 101 | 98.5 | 103 | 108 | 96.3 | 101 | 105 | 114 |
| O=c1oc2c(O)c(O)cc3c(=O)oc4c(O)c(O)cc1c4c23 [Ellagic acid] | 113 | 104 | 114 | 124 | 101 | 113 | 118 | 119 |
| CC1=C(/C=C/C(C)=C/C=C/C(C)=C/C(=O)O)C(C)(C)CCC1 [Tretinoin] | 113 | 109 | 110 | 100 | 112 | 106 | 101 | 121 |

| Compound | relative cell viability [1] | relative cell viability [2] | relative cell viability [3] | relative cell viability [4] | relative cell viability [5] | relative cell viability [6] | relative cell viability [7] | relative cell viability [8] |
| --- | --- | --- | --- | --- | --- | --- | --- | --- |
| Oc1ccc(OCc2ccccc2)cc1 [Monobenzone] | 99.6 | 114 | 110 | 103 | 107 | 104 | 108 | 99.8 |
| Cc1cccc(C)c1NC(=O)C1CCCCN1C (stereo not given) [Mepivacaine HCl] | 102 | 99.8 | 121 | 105 | 102 | 110 | 111 | 111 |
| CN(C)CCN(Cc1cccs1)c1ccccn1 [Methapyrilene HCl] | 104 | 104 | 104 | 84.1 | 109 | 107 | 111 | 111 |
| CCC1(c2ccccc2)C(=O)NCNC1=O [Primidone] | 101 | 105 | 110 | 95.7 | 104 | 103 | 98.6 | 106 |
| CCc1ccc(CCOc2ccc(CC3SC(=O)NC3=O)cc2)nc1 (stereo not given) [Pioglitazone hydrochloride] | 106 | 97.2 | 103 | 106 | 94.5 | 97.9 | 101 | 103 |
| Nc1nc(CC(=O)Nc2ccc(CCNC[C@H](O)c3ccccc3)cc2)cs1 [Mirabegron] | 112 | 110 | 111 | 112 | 103 | 104 | 113 | 129 |
| Cc1ncc([N+](=O)[O-])n1CC(O)CCl (stereo not given) [Ornidazole] | 106 | 109 | 123 | 115 | 108 | 108 | 103 | 117 |
| Cc1ccc(C(=O)Nc2ccc(CN3CCN(C)CC3)c(C(F)(F)F)c2)cc1C#Cc1cnc2cccnn12 [Ponatinib] | 105 | 108 | 113 | 107 | 103 | 103 | 105 | 106 |
| CC1(C)[C@@H](OC(=O)CCC(=O)O)CC[C@]2(C)[C@H]3C(=O)C=C4[C@@H]5C[C@@](C)(C(=O)O)CC[C@]5(C)CC[C@@]4(C)[C@]3(C)CC[C@@H]12 [Carbenoxolone Sodium] | 94.3 | 103 | 100 | 108 | 93.6 | 102 | 102 | 107 |
| CCCCCCCN(CC)CCCC(O)c1ccc(NS(C)(=O)=O)cc1 (stereo not given) [Ibutilide fumarate] | 103 | 95.7 | 98.8 | 92.9 | 98.3 | 97.9 | 97.3 | 97.6 |
| CCCCc1oc2ccccc2c1C(=O)c1cc(I)c(OCCN(CC)CC)c(I)c1 [Amiodarone HCl] | 99.8 | 95.4 | 103 | 110 | 102 | 110 | 106 | 116 |
| CCOc1ccccc1OC(c1ccccc1)C1CNCCO1 (stereo not given) [Reboxetine mesylate] | 105 | 102 | 105 | 122 | 115 | 99.7 | 108 | 119 |
| C[C@@H]1CCN(C(=O)CC#N)C[C@@H]1N(C)c1ncnc2[nH]ccc12 [Tofacitinib citrate] | 97 | 104 | 100 | 107 | 106 | 102 | 98.7 | 103 |
| CCCC(CCC)C(=O)O[C@H]1C[C@H]2CC[C@@H](C1)[N+]2(C)C [Anisotropine Methylbromide] | 104 | 101 | 93.2 | 97.8 | 96.3 | 93.7 | 84.7 | 109 |
| C#C[C@]1(O)CC[C@H]2[C@@H]3CCC4=CC(=O)CC[C@@H]4[C@H]3CC[C@@]21CC [Levonorgestrel] | 110 | 115 | 104 | 112 | 107 | 104 | 111 | 111 |
| CCCCC(=O)O[C@H]1CC[C@H]2[C@@H]3CCc4cc(O)ccc4[C@H]3CC[C@]12C [Estradiol valerate] | 100 | 103 | 108 | 108 | 98.8 | 103 | 102 | 118 |
| COc1ccc2[nH]cc(CCNC(C)=O)c2c1 [Melatonin] | 113 | 105 | 113 | 114 | 108 | 114 | 109 | 119 |
| Cc1cc(C#N)cc(C)c1Oc1nc(Nc2ccc(C#N)cc2)nc(N)c1Br [Etravirine] | 106 | 103 | 109 | 111 | 108 | 111 | 115 | 110 |
| O=C(Nc1c(Cl)cncc1Cl)c1ccc(OC(F)F)c(OCC2CC2)c1 [Roflumilast] | 101 | 82.1 | 92.9 | 99 | 90.6 | 84.6 | 93.7 | 93.6 |
| CS(=O)(=O)c1ccc([C@@H](O)[C@@H](CO)NC(=O)C(Cl)Cl)cc1 [Thiamphenicol] | 104 | 104 | 109 | 104 | 101 | 96.9 | 95.9 | 86.5 |
